Reference: the antibiotic and cytotoxicity screens of Wong et al. (2023)
The whole screen tested about 39,000 compounds, of which about 1,500 (3.8%) were called active. For the sample, actives were picked, then their nearest neighbours and some compounds at random.

Test system: HSkMC (human skeletal muscle cells)
Experiment: cytotoxicity call (relative viability < 0.9)
Conditions: 10 µM

SMILES | cytotoxicity call
C[C@@H]1CCCCO[C@H](CN(C)Cc2ccc3c(c2)OCO3)[C@H](C)CN([C@H](C)CO)C(=O)c2cc(NC(=O)Nc3ccccc3)ccc2O1 | inactive
COc1ccc(S(=O)(=O)Nc2ccc3c(c2)C(=O)N([C@H](C)CO)C[C@H](C)[C@H](CN(C)Cc2ccc(Oc4ccccc4)cc2)O3)cc1 | inactive
C[C@H]1CN([C@@H](C)CO)C(=O)c2cccc(NC(=O)c3ccc(-c4nccs4)cc3)c2O[C@@H]1CN(C)Cc1ccccc1 | inactive
CO[C@@H]1CN(C)C(=O)c2ccc(NS(=O)(=O)CC(F)(F)F)cc2OC[C@@H](C)N(Cc2nccs2)C[C@@H]1C | inactive
COc1ccc(S(=O)(=O)Nc2ccc3c(c2)C(=O)N([C@H](C)CO)C[C@@H](C)[C@@H](CN(C)Cc2ccc(Cl)c(Cl)c2)OCCCC[C@H](C)O3)cc1 | active
COc1cccc(S(=O)(=O)N(C)C[C@@H]2Oc3ncc(C#CCN(C)C)cc3C(=O)N([C@H](C)CO)C[C@@H]2C)c1 | inactive
CN1C(=O)c2cc(NS(=O)(=O)c3cccc(F)c3)ccc2OC[C@H]2O[C@H](CC(=O)NCCN3CCCCC3)CC[C@@H]21 | inactive
C[C@H](CO)N1C[C@H](C)[C@@H](CN(C)C(=O)Nc2ccc(C(F)(F)F)cc2)Oc2c(NS(C)(=O)=O)cccc2C1=O | inactive
C[C@H]1CN([C@@H](C)CO)C(=O)c2cc(NS(=O)(=O)c3ccc(F)cc3)ccc2O[C@H]1CN(C)Cc1ccncc1 | inactive
CC(C)NC(=O)Nc1ccc2c(c1)C(=O)N([C@@H](C)CO)C[C@H](C)[C@@H](CN(C)Cc1ccc3c(c1)OCO3)O2 | inactive
COc1ccccc1CNC(=O)C[C@@H]1C[C@H]2c3cc(NC(=O)c4ccc5c(c4)OCO5)ccc3O[C@H]2[C@@H](CO)O1 | inactive
C[C@@H]1CCCCO[C@H](CN(C)C(=O)Cc2ccccc2)[C@H](C)CN([C@H](C)CO)C(=O)c2cc(NS(=O)(=O)c3cccs3)ccc2O1 | inactive
C[C@H](CO)N1C[C@H](C)[C@@H](CN(C)S(=O)(=O)c2ccc(-c3ccccc3)cc2)OCc2cn(nn2)CCCC1=O | inactive
COc1ccc2c3c([nH]c2c1)[C@@H](CO)N(Cc1ccc(cc1)Cl)C[C@]13CCN(CC1)Cc1nccs1 | inactive
CC(C)c1c(O)ccc2c1CCC1C(C)(C)C(=O)CCC21C (stereo unspecified) | inactive
O=C(C[C@@H]1CC=CCC[C@@H](Cc2ccc(F)cc2)C(=O)OC[C@H](Cc2ccccc2)NC1=O)NCCO | inactive
COc1ccc([Si](C)(C)[C@@H]2[C@@H](CCn3cc([C@H](O)c4ccccc4)nn3)O[C@]3(C(=O)N(C)c4c(Br)cc(C)cc43)[C@H]2C)cc1 | active
COc1cccc(S(=O)(=O)N(C)C[C@H]2Oc3ncc(C#CC(C)C)cc3C(=O)N([C@H](C)CO)C[C@H]2C)c1 | inactive
O=C(O)c1cncnc1N1CCCC1 | inactive
COc1ccc(S(=O)(=O)Nc2ccc3c(c2)CC(=O)N([C@H](C)CO)C[C@@H](C)[C@H](CN(C)Cc2ccc(-c4ccccc4)cc2)O3)cc1 | active
C[C@@H]1CN([C@@H](C)CO)C(=O)c2c(c3ccccc3n2C)-c2ccccc2CO[C@@H]1CN(C)Cc1cccc(F)c1 | inactive
COc1ccc(NC(=O)Nc2ccc3c(c2)C(=O)N([C@@H](C)CO)C[C@@H](C)[C@H](CN(C)Cc2ccc(C(=O)O)cc2)OCCCC[C@@H](C)O3)cc1 | inactive

SMILES | cytotoxicity call
CC(C)CC#Cc1ccc2c(c1)O[C@@H](CN(C)S(=O)(=O)c1cccc(F)c1)[C@@H](C)CN([C@@H](C)CO)S2(=O)=O | inactive
Cc1noc(C)c1NC(=O)Nc1ccc2c(c1)C(=O)N(C)[C@H]1CC[C@H](CC(=O)Nc3ccc4c(c3)CCCC4)O[C@@H]1CO2 | active
C[C@@H]1CN([C@H](C)CO)C(=O)c2cc(NS(=O)(=O)c3ccc(F)cc3)ccc2O[C@@H](C)CCCCO[C@H]1CN(C)Cc1ccc(C(F)(F)F)cc1 | inactive
O=C(N[C@H](c1ccc(F)cc1)c1ccc2ccccc2n1)C1CCN(Cc2ccc3ccccc3n2)CC1 | inactive
C[C@@H]1CN([C@@H](C)CO)S(=O)(=O)c2ccc(-c3cncnc3)cc2O[C@@H]1CN(C)C(=O)Cc1cccnc1 | inactive
COc1ccc(S(=O)(=O)N[C@H]2C=C[C@H](CC(=O)N3CCC(Cc4ccccc4)CC3)O[C@@H]2CO)cc1 | inactive
COc1ccc(NC(=O)N(C)C[C@@H]2OCCCC[C@H](C)Oc3ccc(NC(=O)Nc4c(C)noc4C)cc3C(=O)N([C@@H](C)CO)C[C@H]2C)cc1 | inactive
C[C@@H]1CCCCO[C@H](CN(C)C(=O)Nc2ccc(C(F)(F)F)cc2)[C@@H](C)CN([C@H](C)CO)C(=O)c2cc(NS(=O)(=O)c3ccccc3)ccc2O1 | inactive
C[C@H]1CN([C@@H](C)CO)C(=O)Cc2cc(NC(=O)Nc3cccc4ccccc34)ccc2O[C@H]1CN(C)C(=O)Nc1cccc2ccccc12 | inactive
C[C@H](CO)N1C[C@H](C)[C@H](CN(C)Cc2ccc3c(c2)OCO3)OCCCC[C@H](C)Oc2ccc(NC(=O)Nc3cccc4ccccc34)cc2C1=O | active
COc1ccc(NC(=O)N(C)C[C@@H]2Oc3ncc(C#CCN(C)C)cc3C(=O)N([C@@H](C)CO)C[C@H]2C)cc1 | inactive
C[N+](C)(C)CCCC[C@@H]1NC(=O)[C@@H]2C[C@H](C(=O)NCc3ccc(F)cc3)[C@H](c3cccc(OCCO)c3)N2C1=O | inactive
C[C@@H]1CCCCO[C@@H](CN(C)Cc2ccccc2)[C@H](C)CN([C@H](C)CO)C(=O)c2cc(NC(=O)Nc3ccc(C(F)(F)F)cc3)ccc2O1 | inactive
C[C@@H]1CN([C@@H](C)CO)C(=O)c2cc(NS(=O)(=O)c3ccc(F)cc3)ccc2O[C@@H](C)CCCCO[C@@H]1CN(C)Cc1ccc(C(F)(F)F)cc1 | inactive
C[C@@H]1CN([C@H](C)CO)C(=O)c2cc(NC(=O)Nc3ccccc3)ccc2O[C@@H](C)CCCCO[C@H]1CN(C)Cc1ccc(Cl)c(Cl)c1 | active
COc1ccc2occ(C(C)=O)c2c1 | inactive
C[C@H]1CCCCO[C@@H](CN(C)Cc2ccc(C(F)(F)F)cc2)[C@@H](C)CN([C@@H](C)CO)C(=O)c2cc(NS(=O)(=O)c3ccc(F)cc3)ccc2O1 | inactive
C[C@H](CO)N1C[C@H](C)[C@@H](CN(C)C(=O)Nc2cccc(Cl)c2Cl)OCc2ccccc2-c2c(n(C)c3ccccc23)C1=O | active
C[C@@H]1CN([C@@H](C)CO)C(=O)c2cc(NC(=O)Nc3ccc(C(F)(F)F)cc3)ccc2O[C@@H](C)CCCCO[C@@H]1CN(C)Cc1ccccc1 | inactive
C[C@H]1CN([C@@H](C)CO)C(=O)c2cc(Br)cnc2O[C@H]1CN(C)S(=O)(=O)c1cccs1 | inactive
CCNC(=O)c1cc2c(c(-c3cccc(-c4cccc(F)c4)c3)n1)[C@H](CCO)N([S@@](=O)C(C)(C)C)C2 | inactive
Cc1noc(C)c1NC(=O)N(C)C[C@H]1Oc2c(NC(=O)c3cnccn3)cccc2C(=O)N([C@@H](C)CO)C[C@@H]1C | inactive

SMILES | cytotoxicity call
O=S1(=O)C[C@H](O)[C@@H](N2CCN(CCO)CC2)C1 | inactive
C[C@H]1CN(C(=O)N(C)C)CCN1C(=O)N(C)C | inactive
CO[C@@H]1CN(C)C(=O)c2cc(NC(=O)c3ccccc3)ccc2OC[C@H](C)N(C(=O)CN(C)C)C[C@@H]1C | inactive
CCCC(=O)Nc1ccc2c(c1)OC[C@@H](C)N(C(=O)Cc1ccccn1)C[C@@H](C)[C@H](OC)CN(C)C2=O | inactive
C[C@@H]1CN([C@@H](C)CO)S(=O)(=O)c2ccc(C#CCN(C)C)cc2O[C@@H]1CN(C)Cc1ccccc1F | inactive
C[C@@H]1CCCCO[C@H](CN(C)Cc2ccc(Cl)c(Cl)c2)[C@H](C)CN([C@@H](C)CO)C(=O)c2cc(NC(=O)Nc3ccc4c(c3)OCO4)ccc2O1 | active
O=C(C[C@@H]1C[C@H]2c3cc(NC(=O)NC4CCCC4)ccc3O[C@H]2[C@H](CO)O1)NCc1ccc(-c2ccccc2)cc1 | active
C[C@@H]1CN([C@@H](C)CO)C(=O)c2cc(NC(=O)c3ccccc3)ccc2O[C@@H](C)CCCCO[C@@H]1CN(C)C(=O)NC1CCCCC1 | inactive
COC(=O)C[C@H]1C=C[C@H](N)[C@H](CO)O1 | inactive
C[C@@H]1CCCCO[C@@H](CN(C)CC2CC2)[C@H](C)CN([C@H](C)CO)C(=O)c2cc(NC(=O)Nc3cccc4ccccc34)ccc2O1 | inactive
C[C@H](CO)N1C[C@H](C)[C@@H](CN(C)C(=O)Nc2cccc3ccccc23)OCCCC[C@H](C)Oc2ccc(NC(=O)c3ccncc3)cc2C1=O | inactive
COc1ccc(NC(=O)Nc2ccc3c(c2)CC(=O)N([C@@H](C)CO)C[C@@H](C)[C@H](CN(C)Cc2ccc(C(F)(F)F)cc2)O3)cc1 | inactive
C[C@H](CO)N1C[C@H](C)[C@H](CN(C)C(=O)NC2CCCCC2)Oc2ccc(NS(C)(=O)=O)cc2CC1=O | inactive
O=C(C[C@H]1C=C[C@H](NC(=O)Nc2ccc3c(c2)OCO3)[C@@H](CO)O1)NCCCN1CCOCC1 | inactive
Cc1noc(C)c1S(=O)(=O)Nc1ccc2c(c1)CC(=O)N([C@H](C)CO)C[C@H](C)[C@H](CN(C)Cc1ccc3c(c1)OCO3)O2 | inactive
C[C@@H]1CN([C@H](C)CO)C(=O)CCCn2nncc2CO[C@H]1CN(C)Cc1cccc2c1OCCCO2 | inactive
C[C@@H]1CN([C@H](C)CO)C(=O)Cc2cc(NS(=O)(=O)c3ccc(Cl)cc3)ccc2O[C@@H]1CN(C)Cc1ccc(Cl)c(Cl)c1 | active
COc1ccc(S(=O)(=O)Nc2ccc3c(c2)C(=O)N([C@H](C)CO)C[C@H](C)[C@H](CN(C)Cc2ccccc2)OCCCC[C@H](C)O3)cc1 | inactive
CSC1=NN(C)c2cnn(C)c(=O)c2S1 | inactive
O=C(NC1CCN(CCCCC2(C(=O)NCC(F)(F)F)c3ccccc3-c3ccccc32)CC1)c1ccccc1-c1ccc(C(F)(F)F)cc1 | active
Cc1noc(C)c1NC(=O)Nc1ccc2c(c1)C(=O)N([C@@H](C)CO)C[C@@H](C)[C@H](CN(C)Cc1ccc(Cl)c(Cl)c1)OCCCC[C@H](C)O2 | inactive
COc1ccc(NC(=O)Nc2ccc3c(c2)C(=O)N([C@H](C)CO)C[C@H](C)[C@H](CN(C)S(=O)(=O)c2ccccc2)OCCCC[C@H](C)O3)cc1 | inactive
